A selection: hits, their analogues and other compounds. The true share with any hit is near 4.8%.
tim10-1 inh: growth inhibitors of tim10-1 mutant yeast, primary screen, luminescence, uHTS; S. cerevisiae tim10-1 ts strain growth, BacTiter-Glo, 24 h; 2.2% of 330,000 active; inhibition, % at 20 µM;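 active = inhibition of at least 40%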;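 also: mutant grown at 25 °C; 0% = DMSO wells with yeast and 100% = wells holding no yeast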
PfHsp90 set2: growth inhibition of PfHsp90-expressing yeast, primary screen, antimalarial PfHsp90 inhibitor project, S. cerevisiae, BacTiter-Glo luminescence, single point, set 2 | BacTiter-Glo ATP, 48 h; yeast lacking PDR1 and PDR3 efflux regulators | inhibition, % at 9.4 µM | 0.32% of 310,000 active | AID 504621, 2011;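 active = every replicate shows inhibition above about 80%, whatever the replicate mean, limit read from the data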;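 also: 0% = DMSO neutral controls and 100% = 20 µM radicicol positive controls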
tim23-1 inh: growth inhibitors of tim23-1 mutant yeast, primary screen, luminescence, uHTS; S. cerevisiae tim23-1 growth, BacTiter-Glo luminescence, 24 h; inhibition, % at 20 µM; 1.3% of 330,000 active; AID 463212, 2010;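 active = growth inhibition of the mutant yeast at or above 50%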;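 also: temperature-sensitive mutant grown at 25 °C; plate controls were DMSO-treated mutant yeast for no effect and medium wells lacking yeast for full effect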
SKKanGAS inh: S. pyogenes SKKanGAS growth inhibitors in kanamycin, primary screen, streptokinase expression inhibitor project, SKKanGAS strain, BacTiter-Glo luminescence; 6 h; AID 1662, 2009; 1.3% of 300,000 active; inhibition, % at 7.5 µM;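 active = mean replicate score, as percent of positive control median, at least 50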;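 also: strain carries kanamycin resistance gene driven by streptokinase promoter and grows in 40 µg/ml kanamycin; loss of luminescence reflects streptokinase promoter inhibition or plain growth inhibition; 0% = median of DMSO wells and 100% = positive control at its reference dose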
NALP1 yeast inh: NALP1 inflammasome inhibitors in reconstituted yeast, colorimetric, S. cerevisiae, triplicate retest; S. cerevisiae NALP1/ASC/caspase-1 growth, X-gal OD620, 72 h; inhibition, % at 10 µM; 0.61% of 280,000 active; AID 2071, 2009; in the data active = inhibition mostly above about 24%, no sharp cut-off; inactive = mostly below about 32%
TIM10 inh: growth inhibitors of isogenic TIM10 control yeast, primary screen, counter-screen for tim10-1 yeast inhibitor project, luminescence, uHTS. S. cerevisiae TIM10 strain growth, BacTiter-Glo luminescence, 24 h. inhibition, % at 10 µM. 1.4% of 330,000 active. AID 463195, 2010;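 active = inhibition of 40% or more at the single tested concentration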;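 also: wild-type TIM10 isogenic control strain grown at permissive 25 °C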
Starred values were filed as active, the others as inactive; i = inactive; · = not tested or not shown.

SMILES	tim10-1 inh	PfHsp90 set2	tim23-1 inh	SKKanGAS inh	NALP1 yeast inh	TIM10 inh
CCCC(=O)c1cc2c(cc1NC(=O)c1cccs1)OCCO2	6.4	10.8	-0.5	3.4	26.7*	12.5
CC(C)Cc1csc(NC(=O)c2ccc(Br)cc2)c1C(=O)O	-11.9	0.7	30.0	69.7*	-4.2	24.2
O=C(Nc1ccccc1)Nc1cc(Cl)cc(Cl)c1	-12.4	-8.0	-8.2	83.9*	4.9	1.4
CC1CC(C)CN(C(=O)CSc2nnc(-c3ccc(Cl)cc3)o2)C1 (stereo not drawn)	17.3	7.7	9.2	-4.6	34.8*	-1.2
COc1ccc(Cn2nnnc2CN2CCc3ccccc32)cc1	26.3	0.1	37.2	1.3	2.1	19.3
COc1cc([N+](=O)[O-])cc(/C=N/NC(=O)C(C)Nc2cccc(C)c2)c1O (stereo not drawn)	19.9	-5.3	4.2	58.6*	12.9	2.7
S=C(NN=C1CCCCCC1)Nc1ccc(Cl)cc1	31.6	11.4	24.5	12.9	2.8	32.5
Cc1cc2nc(C)n(CCCNC(=O)Nc3cccc4ccccc34)c2cc1C	13.7	·	16.3	-1.3	15.2	16.8
CSc1ccc(S(=O)(=O)N(CC(=O)NCc2ccccn2)c2ccc(C)cc2)cc1	16.3	-16.7	16.8	-4.8	-27.3	-5.5
CCCCCCc1cc2cc(S(=O)(=O)c3ccc(Cl)cc3)c(=O)oc2cc1O	6.7	102.3*	8.6	6.2	9.1	13.5
O=C(Nc1nc(-c2ccccn2)cs1)c1ccc(S(=O)(=O)N2CCCCC2)cc1	7.1	·	40.0	84.2*	·	16.7
CCC(C)n1c(NC(=O)c2ccccc2)c(C#N)c2nc3ccccc3nc21 (stereo not drawn)	12.7	-1.7	30.6	69.1*	-5.5	8.1
CN(C)CCCNC(=O)c1ccc(-c2ccccc2)cc1	-8.0	-3.4	-5.3	7.4	6.4	-10.4
CCNC(=S)N/N=C/c1cccc(/C=N/NC(=S)NCC)c1	-18.1	-16.9	-7.7	-6.2	5.4	-1.6
CCc1ccc(C2=NN(c3ccc(S(N)(=O)=O)cc3)C(c3ccc(F)cc3)C2)cc1 (stereo not drawn)	21.1	-83.6	-3.0	102.4*	24.8	10.5
Cc1cc(N(C)Cc2ccccc2)nc(-c2ccccc2)n1	27.9	7.9	5.2	4.5	16.9	12.0
CCc1ccc(OCC(=O)c2c(O)c3ccccc3oc2=O)cc1	9.7	-10.4	21.7	7.7	0.8	7.8
O=C(O)COc1ccc(/C=N/NC(=O)c2cn(-c3ccccc3)nc2-c2ccccc2)cc1	3.1	7.4	19.6	-1.5	9.3	5.4
Cc1nc(NCCN2CCOCC2)c2oc3ccccc3c2n1	-6.3	-27.5	-4.4	-4.7	15.5	-6.2
COc1ccc(C(=O)C(CN2CCOCC2)c2ccccc2)cc1F (stereo not drawn)	·	8.5	·	1.4	40.7*	·
COc1ccc(S(=O)(=O)NCC2CCCN(Cc3ccc(C)o3)C2)cc1 (stereo not drawn)	-6.8	-0.2	3.0	-3.5	33.0*	-14.3
COc1cc(C(=O)N[C@H](C(=O)NC(C)C23CC4CC(CC(C4)C2)C3)C(C)C)cc(OC)c1OC (stereo partly drawn)	17.3	-28.3	16.0	-9.0	40.7*	9.0
COc1ccc(C(=O)Nc2ccc(N3CCCC3)cc2)cc1Br	-5.4	-3.2	18.2	-0.1	29.6	-1.3
CCOC(=O)c1ccc(Oc2cn[nH]c2-c2ccc(OCC(=O)NN)cc2O)cc1	-36.9	20.9	9.9	99.2*	6.5	-5.0
CC(=O)c1sc(Nc2nc3cc4c(cc3s2)OCO4)nc1C	·	·	·	23.9	6.0	·
SMILES	tim10-1 inh	PfHsp90 set2	tim23-1 inh	SKKanGAS inh	NALP1 yeast inh	TIM10 inh
C#CCn1c(=NC(=O)CN2C(=O)CCC2=O)sc2cc(S(N)(=O)=O)ccc21	11.3	-0.8	-3.0	-4.1	34.8	3.2
Cc1ccc(-c2csc(=S)n2CC(=O)OCC(=O)NC(C)C(C)C)cc1 (stereo not drawn)	25.8	11.5	24.6	-4.5	18.7	23.0
C(=C\c1ccco1)/C=N/n1cnnc1	10.5	-3.6	-4.0	-11.1	21.5*	8.1
CC(=O)NS(=O)(=O)c1ccc(NC(=O)CCC2CCCC2)cc1	15.8	-5.4	12.9	3.4	-6.8	10.0
Cc1cc(Br)c2[nH]cc(CCNC(=O)c3ccco3)c2c1	32.7	0.5	32.7	0.2	40.6*	20.9
COc1ccc(S(=O)(=O)N2CCCN(CC(=O)Nc3ccc(OC)c(Cl)c3)CC2)cc1	15.0	-16.3	2.7	3.5	1.6	4.8
N#CC1=C2N=C(N)c3ccccc3N2C2=C(C(=O)CCC2)C1c1cccc(Cl)c1 (stereo not drawn)	3.4	4.5	-0.9	12.6	24.1	4.4
COc1cccc(/C=N/NC(=O)c2ccoc2C)c1O	-10.3	3.8	42.3	77.2*	-17.1	22.6
O=C(O)CC(Cc1ccc(Cl)cc1)C(=O)Nc1ccc([N+](=O)[O-])cc1 (stereo not drawn)	·	-72.7	·	-0.9	12.5	·
O=S(=O)(Cc1ccccc1)N1CCn2c(nc3ccccc32)C1	-1.7	-5.2	3.2	0.6	40.8*	-2.0
O=C(Nc1cccc(Cl)c1N1CCCCC1)c1ccc2c(c1)OCCO2	17.5	-21.4	11.3	62.0*	10.3	9.7
O=C(Nc1ccc(Oc2cccnc2)cc1)C1CCN(Cc2ccccc2)CC1	-20.1	3.3	-16.0	-11.4	11.8	-38.5
COc1ccc(N2CCN(S(C)(=O)=O)CC2)cc1	10.4	·	-10.4	-14.8	-8.8	-12.8
CCOc1nc2ccccc2nc1C	6.7	14.0	10.2	1.5	-3.4	0.6
O=C(CN1c2ccccc2Sc2ccccc21)NNC(=O)Nc1ccc(Cl)c(Cl)c1	11.9	-17.9	-2.8	57.5*	·	13.3
COc1ccccc1OCCCC(=O)Nc1ccc(N2CCOCC2)cc1	16.2	22.0	0.7	-1.4	4.1	-0.1
Cc1cccc(C(=O)NC(C(=O)Nc2nc(-c3ccccn3)cs2)C(C)C)c1 (stereo not drawn)	17.7	6.1	17.4	91.4*	14.0	5.9
COc1ccc(CCNCC(=O)Nc2ccc(C)c(S(=O)(=O)N(C)C)c2)cc1OC	-5.2	25.4	10.2	-11.6	36.2*	2.6
Cc1nn(Cc2ccc(Cl)cc2Cl)c(C)c1NC(=O)NC12CC3CC(CC(C3)C1)C2	35.1	13.0	34.8	50.5*	4.1	38.2

High-throughput results: PubChem BioAssay, several laboratories
